Source: PubChem BioAssay (NCATS)
“And” between values parts separate entries of the source, which are not always exact repeats. Identical values can stand only once. Records with an inconclusive call do not appear. Unmarked numbers belong to inactive results. The source made the active and inactive calls. Calls come from the whole dose curve; as a rule, active = well fitted curve in the direction sought with a large enough effect; inconclusive = small, poorly fitted or top-dose-only effect, or another doubt; inactive = no such curve, though single readings can be large; an effect the other way counts as inactive or inconclusive.
% is set by controls: 0 for no effect and ±100 for the full control effect.

Assay: qHTS Assay for Identifying Gametocytocidal Compounds (AID 743244);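 note: actives lower the fluorescent signal which means gametocytes are killed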
Details: P. falciparum 3D7 stage III-V gametocytes, alamarBlue, 72 h; max response: active compounds read low
How it was run: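 Fluorescence at Ex 525/Em 598 nm, recorded 24 h after alamarBlue addition, reports residual metabolic activity of 3D7 gametocytes (stages III–V) following 72 h compound exposure at 37 °C, 5% CO2.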
`CC[N+](CC)(CC(=O)Nc1c(C)cccc1C)Cc1ccccc1` gave a max response of 7.32%. For `CCCCCCCCCCCCCCCCCCO`, the max response was 4.31%. `Cc1c(C(=O)NCCO)[n+](=O)c2ccccc2n1[O-]` gave a max response of 6.22%. Work on `CCCCCOC(=O)Nc1nc(=O)n([C@@H]2O[C@H](C)[C@@H](O)[C@H]2O)cc1F` yielded a max response of 5.02%. In the case of `NS(=O)(=O)c1cc(C2(O)NC(=O)c3ccccc32)ccc1Cl` (stereo not drawn), the max response is reported as 0.268%. For `COc1ccc2cc(CCC(C)=O)ccc2c1`, the max response was -1.38%. With `O=C(OOC(=O)c1ccccc1)c1ccccc1` the max response was -8.14%. `CC(C)CCOC(=O)c1ccc(N(C)C)cc1` gave a max response of -13.7%. For `COc1ccc(C(=O)N2CCN(CC(=O)N3CCOCC3)CC2)cc1`, the max response was -4.8%. Work on `COc1ccc(NS(=O)(=O)c2ccc(N)cc2)nn1` yielded a max response of 10.4%. For `CCCCCCCCCCOc1cc2c(=O)c(C(=O)OCC)c[nH]c2cc1OCC`, the max response was -3.15%. `CC(=O)SC[C@@H](Cc1ccccc1)C(=O)NCC(=O)OCc1ccccc1` showed a max response of 3.78%. Compound `CCCOC(=O)c1ccc(N)cc1` has a max response of -6.49%. `O=C(O)CCCCC1CCSS1` (stereo not drawn) gave a max response of 3.67%. `CC(C)=CCC/C(C)=C/CO` gave a max response of 19.8%. `CCN(CC)CC1CCCCN1CC(=O)N1c2ccccc2C(=O)Nc2cccnc21` (stereo not drawn) gave a max response of 3.31%. With `COC(=O)c1cccnc1` the max response was 29%. `CCN(CC)CCc1nc(-c2ccccc2)no1` gave a max response of 1.91%. `COC(=O)c1ccc(O)cc1` gave a max response of -9.3%. Compound `OC[C@@H](O)[C@@H](O)[C@H](O)[C@H](O)CO` has a max response of 5.56%. `Cn1cc(C(=O)[C@@H]2CCc3nc[nH]c3C2)c2ccccc21` gave a max response of -8.94%. With `NS(=O)(=O)c1ccc(NC(=O)CCC(=O)O)cc1` the max response was -3.82%. Work on `C[N+](C)(C)CC(O)CC(=O)[O-]` (stereo not drawn) yielded a max response of -7.85%. Work on `Cc1cccc(Nc2ccccc2C(=O)O)c1C` yielded a max response of 4.7%. With `NS(=O)(=O)c1ccc(C(=O)O)cc1` the max response was 4.63%. With `NC(=O)CCCCC1CCSS1` (stereo not drawn) the max response was 0.706%. In the case of `CC1(C)S[C@@H]2[C@H](N=CN3CCCCCC3)C(=O)N2[C@H]1C(=O)O`, the max response is reported as -2.77%. `O=C(NCCCN1CCOCC1)c1ccc(Cl)cc1` gave a max response of -7.89%. Compound `Cc1ccc(C(C)C)c(O)c1` has a max response of 22.6%. Compound `CC(C)(C)C(=O)OCOC(=O)[C@@H]1N2C(=O)[C@@H](NC(=O)[C@H](N)c3ccccc3)[C@H]2SC1(C)C` has a max response of 0.54%. `O[C@@H]1CO[C@H]2[C@@H]1OC[C@@H]2O` showed a max response of -6.28%. Work on `CCS(=O)(=O)CCn1c([N+](=O)[O-])cnc1C` yielded a max response of 9.95%. Work on `CC(=O)OC[C@H]1O[C@@](COC(C)=O)(O[C@H]2O[C@H](COC(C)=O)[C@@H](OC(C)=O)[C@H](OC(C)=O)[C@H]2OC(C)=O)[C@@H](OC(C)=O)[C@@H]1OC(C)=O` yielded a max response of -6.87%. For `CC(CN(C)C)C(C)(O)Cc1ccc(Cl)cc1` (stereo not drawn), the max response was -5.22%. In the case of `Cc1cccc(C(=O)O)c1O`, the max response is reported as 2.78%. `CN1C[C@@H]2C[C@H]1CN2c1cc2c(cc1F)c(=O)c(C(=O)O)cn2C1CC1` showed a max response of 2.79%. `Cc1cc(O)cc(C)c1Cl` showed a max response of -2.6%.

Assay: qHTS assay for cell viability of HEK293 cells (AID 743288); note: nearly all actives have a fitted effect of over 50% in size
Details: ATP luminescence (CellTiter-Glo), 18 h, active compounds read low
How it was run: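 After 18 h compound exposure at 37 C, parental HEK293 cells (2,000/well) are lysed with CellTiter-Glo and luminescence is read following 30 min at room temperature.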
For `CC[N+](CC)(CC(=O)Nc1c(C)cccc1C)Cc1ccccc1`, the max response was -11.2%. For `CCCCCCCCCCCCCCCCCCO`, the max response was -6.21%. With `Cc1c(C(=O)NCCO)[n+](=O)c2ccccc2n1[O-]` the max response was -4.66%. `O=C(OOC(=O)c1ccccc1)c1ccccc1` showed a max response of -11.7%. With `O=C(O)CCCCC1CCSS1` (stereo not drawn) the max response was -11.1% and -8.74%. Compound `CC(C)=CCC/C(C)=C/CO` has a max response of 0.933%. Compound `COC(=O)c1ccc(O)cc1` has a max response of 1.25%. For `OC[C@@H](O)[C@@H](O)[C@H](O)[C@H](O)CO`, the max response was -10.6%. Work on `Cc1cccc(Nc2ccccc2C(=O)O)c1C` yielded a max response of 2.21%. Work on `Cc1ccc(C(C)C)c(O)c1` yielded a max response of -16.2%. With `Cc1cc(O)cc(C)c1Cl` the max response was -9.96%.

Assay: qHTS assay for cell viability of the p53RE-bla HCT-116 cell line (AID 743292); note: nearly all actives have a fitted effect of over 55% in size
Details: p53RE-bla HCT-116 viability, ATP luminescence, 16 h; series mostly up to 95 µM; activity change, negative = cytotoxicity: at the top concentration
How it was run: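 After plating at 4,000 cells per well and a 5 h rest at 37 C, HCT-116 cells carrying p53RE-bla received test chemicals in DMSO. Sixteen hours later at 37 C, CellTiter-Glo was added and luminescence recorded following 30 min at room temperature.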
For `CC[N+](CC)(CC(=O)Nc1c(C)cccc1C)Cc1ccccc1`, the “activity change, negative = cytotoxicity” value was -11.8%. In the case of `Cc1c(C(=O)NCCO)[n+](=O)c2ccccc2n1[O-]`, the “activity change, negative = cytotoxicity” value is reported as -5.92%. With `O=C(OOC(=O)c1ccccc1)c1ccccc1` the “activity change, negative = cytotoxicity” value was -10.9%. For `O=C(O)CCCCC1CCSS1` (stereo not drawn), the outcome was “inactive”. For `CC(C)=CCC/C(C)=C/CO`, the “activity change, negative = cytotoxicity” value was 3.1%. In the case of `COC(=O)c1ccc(O)cc1`, the “activity change, negative = cytotoxicity” value is reported as 0.904%. With `OC[C@@H](O)[C@@H](O)[C@H](O)[C@H](O)CO` the “activity change, negative = cytotoxicity” value was -4.61%. With `Cc1cccc(Nc2ccccc2C(=O)O)c1C` the “activity change, negative = cytotoxicity” value was 3.64%. With `Cc1ccc(C(C)C)c(O)c1` the “activity change, negative = cytotoxicity” value was 8.68%. In the case of `Cc1cc(O)cc(C)c1Cl`, the “activity change, negative = cytotoxicity” value is reported as -1.22%.
